# Screening results as filed in PubChem BioAssay.
# Shiga toxin inh = A qHTS for Small Molecule Inhibitors of Shiga Toxin; Vero cells, Shiga toxin protein synthesis inhibition reporter; AID 2315, 2010; inhibition, % at 38.7 µM; 9.2% of 290,000 active; in the data active = inhibition mostly above about 28%, no sharp cut-off; inactive = mostly below about 43%
# FBPA Giardia inh = qHTS Assay for Inhibitors of Fructose-1,6-bisphosphate Aldolase from Giardia Lamblia; A8B2U2; purified Giardia FBPA; Potency, µM (top dose mostly 59.6 µM), hits mostly inhibitors; 0.71% of 290,000 active; AID 2451, 2010; also: nearly all actives have a fitted effect of over 55% in size
# Target sequence (A8B2U2 whole entry, looked up): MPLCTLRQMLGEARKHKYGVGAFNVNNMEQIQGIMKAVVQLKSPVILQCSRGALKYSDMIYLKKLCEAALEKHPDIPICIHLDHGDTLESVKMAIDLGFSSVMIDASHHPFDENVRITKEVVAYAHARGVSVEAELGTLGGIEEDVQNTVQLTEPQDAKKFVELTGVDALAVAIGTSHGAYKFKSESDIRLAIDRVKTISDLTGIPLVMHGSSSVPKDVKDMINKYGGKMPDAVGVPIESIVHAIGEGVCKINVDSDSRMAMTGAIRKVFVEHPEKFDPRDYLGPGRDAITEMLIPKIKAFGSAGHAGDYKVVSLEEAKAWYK
#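 Giardia FBPA (40 nM reagent) was preincubated 10 min at RT with compound (up to 57.5 uM final), then substrate plus GAPDH/TPI/NAD/arsenate coupling system with diaphorase/resazurin was added; resorufin fluorescence (525/598 nm) was read after 20 min.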
# LmPK inh = qHTS Assay for Inhibitors of Leishmania Mexicana Pyruvate Kinase (LmPK). purified LmPK, Kinase-Glo ATP luminescence, 1 h. Potency, µM (doses to about 57.5 µM), most hits filed as inhibitors. 0.37% of 290,000 active
#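 Pyruvate kinase activity monitored as ATP production (luciferase luminescence). Conditions: 0.1 nM enzyme, 0.5 mM PEP, 0.1 mM ADP, 1 h, RT; normalized against uninhibited and no-enzyme wells.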
# Cycloheximide cs = Cycloheximide Counterscreen for Small Molecule Inhibitors of Shiga Toxin; cell reporter, cycloheximide protein synthesis inhibition counterscreen; max response, %; 12% of 300,000 active; in the data active = max response mostly above about 13%, no sharp cut-off; inactive = mostly below about 14%; also: read at 38.3 µM for the half of the compounds with a filed dose
# Sm TGR inh = qHTS Assay for the Inhibitors of Schistosoma Mansoni Peroxiredoxins; Schistosoma mansoni thioredoxin glutathione reductase (TGR), Q962Y6; purified TGR, DTNB reduction, TNB absorbance 405 nm; Potency, µM (titrated, usually from 114 µM), hits mostly inhibitors; 3% of 360,000 active; AID 485364, 2010; also: nearly all actives have a fitted effect of over 60% in size
#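 Kinetic colorimetric format: TGR-catalysed, NADPH-driven DTNB reduction monitored via TNB absorbance. Enzyme dispensed at 20 nM; compound exposure 15 min at room temperature before reaction start.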
# TbPYK inhibitor = qHTS of Trypanosoma Brucei Inhibitors. Potency, µM (doses to about 76.8 µM), usual class: inhibitors. 0.12% of 410,000 active. pyruvate kinase (Trypanosoma brucei), Q57TT1. AID 624173, 2012. TbPYK enzyme, Kinase-Glo Plus ATP luminescence, 45 min; also: nearly all actives have a fitted effect of over 50% in size
#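 Assay buffer: 50 mM TEA pH 7.2, 100 mM KCl, 10 mM MgCl2, 0.05% BSA, 0.01% Tween-20. Pyruvate kinase from T. brucei plus substrate met compound, then ADP (130 uM final). Luminescence was read post 45 min RT.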
# Numbers stand for hits; 0 = inactive; ? = inconclusive; - = no result given. Shown is part of a subset that was picked to be rich in hits. Unless noted, calls follow the shape of the dose curve; as a rule, active = well fitted curve in the direction sought with a large enough effect; inconclusive = small, poorly fitted or top-dose-only effect, or another doubt; inactive = no such curve, though single readings can be large; an effect the other way counts as inactive or inconclusive.
SMILES,Shiga toxin inh,FBPA Giardia inh,LmPK inh,Cycloheximide cs,Sm TGR inh,TbPYK inhibitor
CC(C)c1nnc(NC(=O)c2ccc(S(=O)(=O)N3CCOCC3)cc2)s1,0,0,0,0,0,0
O=C(c1ccccc1)N1CCN(CC#Cc2ccccc2)CC1,81.5,0,0,28.8,0,0
O=C(Nc1ccc2c(c1)CCC2)c1cccs1,62,0,?,54,0,0
CCOC(=O)Cc1nc2ccccc2o1,0,0,0,15.2,0,-
CC(=O)Nc1ccc(S(=O)(=O)Nc2nc3ccccc3nc2Sc2nncn2C)cc1,117,?,0,26,0,0
CC(C)(C)c1ccc(CNc2ccc([N+](=O)[O-])cn2)cc1,80.5,0,0,23.5,0,0
CCCCC(=O)Nc1nc2c(s1)COc1ccccc1-2,42,0,0,38,0,0
CCOC(=O)c1nn(-c2ccc(Cl)cc2)cc1O,101,0,0,56,0,0
Cc1nc(C)c(-c2csc(Nc3ccc(F)cc3)n2)s1,64,0,0,33,0,0
Brc1cccc(-c2nnc(CN3CCN(c4ccccn4)CC3)o2)c1,-,-,-,-,0,0
COc1ccc(CN(C(=O)c2cc3ccccc3oc2=O)C2CCS(=O)(=O)C2)cc1OC (configuration not stated),98.5,-,0,45.1,0,0
CC(=O)c1ccc(N2CCN(C(=O)c3cc(-c4ccncc4)nc4ccc(Cl)cc34)CC2)cc1,0,-,0,14.2,0,0
O=C1c2ccccc2C(=O)N1CCc1c[nH]c2ccc(O)cc12,0,0,0,34,0,0
COc1cccc(/C=N/NC(=O)CSc2cccc3cccnc23)c1,0,?,0,0,0,0
CCOC(=O)C1(C(=O)OCC)C(C(=O)c2ccccc2)C1c1ccccc1 (configuration not stated),-,-,-,-,-,0
N#Cc1ccsc1NC(=O)CCS(=O)(=O)c1ccccc1,0,-,0,0,2.82µM,0
Cc1c(CC(=O)N2CCCCC2)c(=O)oc2c(C)c3occ(C(C)(C)C)c3cc12,-,-,-,-,0,0
CC1=C(C(=O)NC2CCCc3c2cnn3-c2cccc(C)c2C)OCCO1 (configuration not stated),0,-,0,0,0,0
Cc1ccc(N2N=C(c3ccc(F)cc3)CC2c2ccco2)cc1 (configuration not stated),46,0,0,30,0,0
CCCCC(=O)Nc1ccccc1N1CCOCC1,0,0,0,0,0,0
Cc1cc(=O)n(C(C)C(=O)N2CCCc3ccccc32)c2c1c(C)nn2-c1ccccc1 (configuration not stated),-,-,-,-,0,0
NC(=O)C1=NOC(CNc2ncc(C(F)(F)F)cc2Cl)C1 (configuration not stated),87,0,0,36,0,0
CC(=O)Nc1ccc2c(c1)nc(CCNC(=O)c1ccccc1)n2C,0,0,0,0,0,0
Cc1ccc(NC(=O)CNC(=O)c2cccs2)c(O)c1,-,-,-,-,0,0
COc1ccc(Cl)cc1NC(=S)NCCN1CCOCC1,0,0,0,0,-,0
SMILES,Shiga toxin inh,FBPA Giardia inh,LmPK inh,Cycloheximide cs,Sm TGR inh,TbPYK inhibitor
CCOc1ccc(NC(=O)Cn2sc3nc(C)cc(C)c3c2=O)cc1,0,0,0,0,0,5.62µM
CC1CCCN(C(=O)C(C)Nc2cc(Cl)ccc2N2CCOCC2)C1 (configuration not stated),0,0,0,0,40µM,0
Cc1ccc(NC(=O)COC(=O)COc2cccc3c2OC(C)(C)C3)c(C)c1,-,-,-,-,0,0
O=C(CN1CCN(c2ccc(O)cc2)CC1)N(C1CC1)C1CCS(=O)(=O)C1 (configuration not stated),-,-,-,-,0,0
COc1cccc(CN(CC2CCCO2)C(=O)c2cc3ccccc3oc2=O)c1 (configuration not stated),77,0,0,44,0,0
Cn1ccnc1Sc1nc2ccccc2nc1NS(=O)(=O)c1ccccc1,103,0,0,56,0,0
C#Cc1ccc([C@H]2C=C(C(=O)N3CCOCC3)O[C@@H](OCc3ccc(CO)cc3)C2)cc1,0,0,0,0,?,0
Cc1cccc(N2CCN(C(=O)CCn3c(=O)c4cccn4c4cccnc43)CC2)c1C,-,-,-,-,0,0
Cc1ccccc1NC(=O)CCN1C(=O)c2ccccc2Sc2ncccc21,-,-,-,-,0,0
COc1ccc(C2=NOC(C(=O)NCc3ccccc3)C2)cc1 (configuration not stated),34.4,0,0,0,0,0
Cc1cccc(CSc2[nH]c(=O)ncc2C)c1,0,0,0,0,0,0
CCOCCCNC(=O)c1ccc2c(c1)OCO2,58.3,0,0,23.3,0,0
CCCn1c(SCC(=O)N2CCCc3ccccc32)nnc1-c1ccco1,0,0,0,0,?,0
O=C(O)C(Cc1c[nH]c2ccccc12)N1Cc2ccccc2C1=O (configuration not stated),41.6,0,0,27.9,0,0
CCC1CCCN1Cn1cnc2c([nH]c3ccc(OC)cc32)c1=O (configuration not stated),0,0,0,0,0,0
O=C(Cc1ccc([N+](=O)[O-])cc1)N1CCc2ccccc2C1,0,0,0,0,0,0
Cc1ccc(/C=C/C(=O)N2CCN(c3ncccn3)CC2)o1,0,0,0,0,3.2µM,?
CC(=O)Nc1ccc(NC(=O)CCCc2ccccc2)cc1,0,0,0,31,0,0
Clc1ccc(SCCOCCN2CCCCC2)cc1,0,0,0,0,0,0
N/C(=N\OC(=O)c1cccc(Br)c1)c1ccc([N+](=O)[O-])cc1,0,0,0,0,0,0
O=C(c1ccco1)N1CCN(c2ncccn2)CC1,0,0,0,0,0,0
